# Inconclusive results are not listed. Where a call stands in place of a potency, no number is given. Activity calls are given as the source filed them. Calls come from the whole dose curve; as a rule, active = well fitted cell-killing curve with a large enough effect in the repeat runs; inconclusive = weak or mixed curves, or effect the other way; inactive = flat fitted curve, though single readings scatter.
# Legend:
# [1] = cAMP Responsive Elements (CRE) small molecule antagonists, cell-based qHTS assay: qHTS cell viability counter screen (AID 2060913); note: nearly all actives have a fitted effect of over 40% in size
# Summary of the method: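 CRE-bla HEK293T cells were seeded in assay medium with 10% dialyzed FBS, incubated 18 hrs at 37 C, then exposed to compounds plus 0.25 uM final NKH477 for 3 hrs. Viability was read by CellTiter-Glo luminescence after 30 min, in the same wells.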
# [2] = cAMP Responsive Elements (CRE) small molecule agonists, cell-based qHTS assay: qHTS cell viability counter screen (AID 2060914);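 note: viability read after 3 h of compound exposure; nearly all actives have a fitted effect of over 50% in size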
# Summary of the method: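 Cells are seeded and incubated 18 h, treated with compounds in DMSO for 3 h, read for the bla reporter, then given CellTiter-Glo; luminescence is measured after 30 min at room temperature.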
Structure (SMILES),Potency [1],Potency [2]
Cc1ccccc1N=C(N)N=C(N)N,inactive,inactive
O[C@@H]([C@H](O)[C@H](O)CBr)[C@H](O)CBr,inactive,inactive
COC(=O)CSc1cc(N=c2sc(=O)n3n2CCCC3)c(F)cc1Cl,inactive,inactive
CCOC(=O)[C@H](CCc1ccccc1)N[C@@H](C)C(=O)N1C(=O)N(C)C[C@H]1C(=O)O,inactive,inactive
c1ccc2c(c1)-c1ccc3ccc4cccc5cc-2c1c3c45,inactive,inactive
CC1=CC(C)C(C=O)CC1 (stereo not given),inactive,inactive
CN1CCN(c2cc3c(cc2F)c(=O)c(C(=O)O)cn3-c2ccc(F)cc2)CC1,inactive,inactive
CCCCCCC(=O)O,inactive,inactive
OC/C=C/c1ccccc1,inactive,inactive
CCCC(=O)C(C)=O,inactive,inactive
CC1=C(C=O)C(C)(C)CC=C1,inactive,inactive
O=C1CCCCCCCCCCCCCCO1,inactive,inactive
CC(C)(c1cc(Br)c(O)c(Br)c1)c1cc(Br)c(O)c(Br)c1,inactive,inactive
CCOC(=O)C1CC(=O)C(=C(O)C2CC2)C(=O)C1 (stereo not given),inactive,inactive
O=[N+]([O-])c1ccc(Cl)cc1Cl,inactive,inactive
CNCCO,inactive,inactive
O=S(=O)(O)c1cc(O)c2ccc(Nc3ccccc3)cc2c1,inactive,inactive
C[C@H](CCC(=O)O)[C@H]1CC[C@H]2[C@@H]3[C@H](O)C[C@@H]4C[C@H](O)CC[C@]4(C)[C@H]3C[C@H](O)[C@]12C,inactive,inactive
CC(=O)c1ccccn1,inactive,inactive
C[C@]12CC[C@@H]3c4ccc(O)cc4C[C@@H](CCCCCCCCCS(=O)CCCC(F)(F)C(F)(F)F)[C@H]3[C@@H]1CC[C@@H]2O (stereo not given in full),inactive,inactive
CCN(CC)c1ccc(C(=O)c2ccccc2C(=O)O)c(O)c1,inactive,inactive
CC(C)C(=O)O,inactive,inactive
O=C(OCc1ccccc1)c1ccccc1O,inactive,inactive
CC(=O)C(C)=O,inactive,inactive
CC(C)=C1CC[C@@H](C)CC1=O,inactive,inactive

Structure (SMILES),Potency [1],Potency [2]
O=C(CCCN1CC=C(n2c(=O)[nH]c3ccccc32)CC1)c1ccc(F)cc1,inactive,inactive
CCCCCC(=O)CC,inactive,inactive
C=C[Si](OCC)(OCC)OCC,inactive,inactive
CC(=O)[O][Al][O]C(C)=O,inactive,inactive
CCCCCCCCCCCCCCC,inactive,inactive
CC/C=C\CCOC(=O)CC,inactive,inactive
C/C=C/C(=O)O,inactive,inactive
COc1cc([C@H]2Oc3cc([C@H]4Oc5cc(O)cc(O)c5C(=O)[C@@H]4O)ccc3O[C@@H]2CO)ccc1O,inactive,inactive
CN(C)C(=O)Oc1cccc([N+](C)(C)C)c1,inactive,inactive
CCOC(OCC)OCC,inactive,inactive
C=C(C)CCO,inactive,inactive
O=S(=O)(O)CCO,inactive,inactive
CN1CCCC1=O,inactive,inactive
CCCCC(CC)C(=O)OC(C)C (stereo not given),inactive,inactive
Cc1cc2c(cc1S(N)(=O)=O)S(=O)(=O)CCC2,inactive,inactive
COCCOc1cc2cc(C(=O)NC3CCN(C(C)C)CC3)n(CC(=O)Nc3ccc(Cl)cn3)c2cn1,inactive,inactive
Cc1cccc(C)c1NC(=O)C(C)N (stereo not given),inactive,inactive
CC#C[C@]1(O)CC[C@H]2[C@@H]3CCC4=CC(=O)CCC4=C3[C@@H](c3ccc(N(C)C)cc3)C[C@@]21C,inactive,inactive
COc1ccccc1NC(=O)CC(C)=O,inactive,inactive
CCCCCCCCN(C)C,inactive,inactive
OCCOc1ccc(OCCO)cc1,inactive,inactive
C/C(=N\O)c1ccc(OCC(=O)N2CCCCC2)cc1,inactive,inactive
Nc1cc(C(F)(F)F)ccc1S,inactive,inactive
C1N2CN3CN1CN(C2)C3,inactive,inactive
Cc1cc(C)c(/C=C2\C(=O)Nc3ccccc32)[nH]1,inactive,inactive

Structure (SMILES),Potency [1],Potency [2]
CCCc1ncc(C[n+]2ccccc2C)c(N)n1,inactive,inactive
c1cnc2c(n1)CCCC2,inactive,inactive
CN(c1nccc(=O)[nH]1)C1CCN(c2nc3ccccc3n2Cc2ccc(F)cc2)CC1,inactive,inactive
O[Si](c1ccccc1)(c1ccccc1)c1ccccc1,inactive,inactive
SCCc1cnccn1,inactive,inactive
CCOC(C)OCC,inactive,inactive
CC(=O)c1ccc(C)cc1,inactive,inactive
C=CC(=O)OCCC#N,inactive,inactive
CCCCCC(=O)O[C@]1(C(C)=O)CC[C@H]2[C@@H]3CCC4=CC(=O)CC[C@]4(C)[C@H]3CC[C@@]21C,inactive,inactive
C/C=C(\C)C(=O)OCCc1ccccc1,inactive,inactive
CCOC(=O)CC#N,inactive,inactive
C=C(C)C(=O)OCC(C)C,inactive,inactive
O=C(O)c1ccccc1C(=O)OCc1ccccc1,inactive,inactive
Cc1ccc(OC(=O)CC(C)C)cc1,inactive,inactive
O=Cc1ccc([N+](=O)[O-])cc1,inactive,inactive
CCOC(=O)[C@H](O)[C@@H](O)C(=O)OCC,inactive,inactive
CC(C)NCC(O)COc1ccc(CC(N)=O)cc1 (stereo not given),inactive,inactive
CC(=O)O[C@]1(C(C)=O)CC[C@H]2[C@@H]3C=C(Cl)C4=CC(=O)[C@@H]5C[C@@H]5[C@]4(C)[C@H]3CC[C@@]21C,inactive,inactive
CC1=C(C(=O)O)N2C(=O)[C@@H](NC(=O)[C@H](N)c3ccccc3)[C@H]2SC1,inactive,inactive
CCCCCCC(O)CCOC(C)=O (stereo not given),inactive,inactive
CC(=O)Oc1ccc(C(C)=O)cc1,inactive,inactive
Cc1cccc(C)c1[N+](=O)[O-],inactive,inactive
CN(C)c1ccc(C(=N)c2ccc(N(C)C)cc2)cc1,inactive,inactive
CCCCCCOC(=O)CC(CC(=O)OCCCCCC)(OC(=O)CCC)C(=O)OCCCCCC,inactive,inactive
CCCCCCCCS(=O)(=O)Cl,inactive,inactive

Structure (SMILES),Potency [1],Potency [2]
O=C(Oc1ccccc1C(=O)O)c1ccccc1O,inactive,inactive
Oc1ccc2c(c1)OC[C@@H](N1CCC(O)(c3ccc(F)cc3)CC1)[C@H]2O,inactive,inactive
c1ccc2c(c1)Cc1ccccc1-2,inactive,inactive
CCCCOC(=O)COc1ccc(Cl)cc1Cl,inactive,inactive
Cc1cc(-c2ccccc2)nnc1NCCN1CCOCC1,inactive,inactive
C=CC(C)(CCC=C(C)C)OC=O (stereo not given),inactive,inactive
COC(=O)[C@@H]1[C@H]2C[C@H]3c4[nH]c5ccccc5c4CCN3C[C@@H]2CC[C@@H]1O,inactive,inactive
O=C(CO)[C@@H](O)[C@H](O)[C@H](O)CO,inactive,inactive
O=C(O)c1ccc([N+](=O)[O-])cc1,inactive,inactive
N#CCc1cccc(C(F)(F)F)c1,inactive,inactive
O=S(=O)(Oc1ccc(Cl)cc1Cl)c1ccccc1,inactive,inactive
CC(O)CO (stereo not given),inactive,inactive
NC(=O)NNC(N)=O,inactive,inactive
CCCCCCCC(=O)N(C)C,inactive,inactive
COc1ccc(S(=O)(=O)N2c3ccc(Cl)cc3[C@@](O)(c3ccccc3Cl)[C@H]2C(=O)N2CCC[C@@H]2C(N)=O)cc1OC,inactive,inactive
O=c1[nH]c(=O)n([C@H]2C[C@H](O)[C@@H](CO)O2)cc1I,inactive,inactive
[Cl][Dy]([Cl])[Cl],inactive,inactive
CCCc1c(OCCCCc2nn[nH]n2)ccc(C(C)=O)c1O,inactive,inactive
N#Cc1cc2ccccc2c2ccccc12,inactive,inactive
Oc1cccc2c(O)cccc12,inactive,inactive
CC(C)CCOC(=O)/C=C/c1ccccc1,inactive,inactive
CCc1c2c(nc3ccc(OC(=O)N4CCC(N5CCCCC5)CC4)cc13)-c1cc3c(c(=O)n1C2)COC(=O)[C@]3(O)CC,inactive,inactive
Cc1ccccc1Br,inactive,inactive
CC(C(=O)O)c1ccc(C(=O)c2ccccc2)s1 (stereo not given),inactive,inactive
CCNc1nc(NC(C)CC)nc(OC)n1 (stereo not given),inactive,inactive

# From PubChem BioAssay (Tox21)
